Test results reported in PubChem BioAssay (NCATS).
Where “and” joins values, the source holds several entries; their conditions need not be identical. Identical values can stand only once. Records with an inconclusive call do not appear. Values without a mark were called inactive. Calls of active or inactive are those of the source. The call rests on the fitted dose curve; in most records, active means well fitted inhibition curve with a large enough effect; inconclusive means small, poorly fitted or top-dose-only effect; inactive means flat fitted curve, though single readings scatter.
Potency means the concentration at half of the fitted maximal effect.

System: not listed separately
Assay: qHTS profiling for inhibitors of Plasmodium falciparum proliferation (AID 504749); further: nearly all actives have a fitted effect of over 60% in size;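 on activity, negative = inhibition: 0% = DMSO vehicle and full inhibition = artemisinin control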
Conditions: P. falciparum in erythrocytes, SYBR Green DNA, 72 h; at 28.7 µM (top of the series); parasite line B
Procedure, shortened: (§1)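 Readout was DNA-dye fluorescence from lysed cultures, ex 485/em 535 nm. Parasitized red cells had grown 72 h with compound; data scaled between 0.29 uM artemisinin and DMSO wells and corrected using vehicle-only plates.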
Compound `CC1NCCOC1c1ccccc1` (stereo not given) has an activity, negative = inhibition of 5.03%.
In the case of `CCCC(C)(COC(N)=O)COC(=O)NC(C)C` (stereo not given), the activity, negative = inhibition is reported as 15.9%.
For `N#CC(C#N)=Cc1ccc(O)c(O)c1`, the activity, negative = inhibition was -25.8%.
Compound `Nc1ccncc1` has an activity, negative = inhibition of 1.68%.
Compound `CC(=O)[C@H]1CC[C@H]2[C@@H]3CC[C@H]4C[C@H](O)CC[C@]4(C)[C@H]3C(=O)C[C@]12C` has an activity, negative = inhibition of 12.3%.
Compound `CCC(C(N)=O)N1CCCC1=O` (stereo not given) has an activity, negative = inhibition of 6.9%.
`CN(C)CCc1ccc(O)cc1` gave an activity, negative = inhibition of 2.47%.
For `NCC(CC(=O)O)c1ccc(Cl)cc1` (stereo not given), the activity, negative = inhibition was 18.2%.
Work on `C=C1CC[C@@]2(O)[C@H]3Cc4ccc(O)c5c4[C@@]2(CCN3CC2CC2)[C@H]1O5` yielded an activity, negative = inhibition of 12.8%.
Compound `NP(N)(=O)NC(=O)c1ccc(F)cc1` has an activity, negative = inhibition of 3.8%.
With `CC[N+]1(C)CCCC(OC(=O)C(O)(c2ccccc2)c2ccccc2)C1` (stereo not given) the activity, negative = inhibition was 2.86%.
Compound `CC(=O)Nc1cc([As](=O)(O)O)ccc1O` has an activity, negative = inhibition of -0.406%.
`CC(C)CC(N(C)C)C1(c2ccc(Cl)cc2)CCC1` (stereo not given) showed an activity, negative = inhibition of 4.99%.
`CC(CCc1ccccc1)NC(C)C(O)c1ccc(O)cc1` (stereo not given) showed an activity, negative = inhibition of 8.3%.
`CCC(COC(=O)c1cc(OC)c(OC)c(OC)c1)(c1ccccc1)N(C)C` (stereo not given) showed an activity, negative = inhibition of -13.8%.
Work on `NN=C(N)N` yielded an activity, negative = inhibition of 11.2%.
For `CC(=O)[C@H]1CC[C@H]2[C@@H]3CC[C@H]4C[C@](C)(O)CC[C@]4(C)[C@H]3CC[C@]12C`, the activity, negative = inhibition was 12.8%.
`C=C(C)[C@H]1Cc2c(ccc3c2O[C@@H]2COc4cc(OC)c(OC)cc4[C@@H]2C3=O)O1` showed an activity, negative = inhibition of -4.67%.
In the case of `CC[N+](CC)(CC)CC`, the activity, negative = inhibition is reported as 17.3%.
For `CC1OC(C)OC(C)O1` (stereo not given), the activity, negative = inhibition was 12.4% and 13.9%.
Compound `Oc1cccc2cccnc12` has an activity, negative = inhibition of -11.6%.
Work on `Cc1ccc(-c2nc3ccc(C)cn3c2CC(=O)N(C)C)cc1` yielded an activity, negative = inhibition of -1.84%.
In the case of `CCOP(=S)(OCC)Oc1cc(C)nc(C(C)C)n1`, the activity, negative = inhibition is reported as 9.55%.
`O=C(O)c1ccc2[nH]cc(CCCCN3CC=C(c4ccccc4)CC3)c2c1` showed an activity, negative = inhibition of 0.723%.
`NCC(O)c1ccc(O)cc1` (stereo not given) showed an activity, negative = inhibition of 3.73%.
Compound `CN1C(=S)CN=C(c2ccccc2)c2cc(Cl)ccc21` has an activity, negative = inhibition of 2.35%.

Same assay, conditions: P. falciparum in erythrocytes, SYBR Green DNA, 72 h; parasite line A
For `O=c1[nH]c2ccccc2n1CCCN1CCC(n2c(=O)[nH]c3cc(Cl)ccc32)CC1`, the Potency was 11.2 µM (active).
With `CCOC(=O)C1(c2ccccc2)CCN(CCC(C#N)(c2ccccc2)c2ccccc2)CC1` the Potency was 2.51 µM (active).
In the case of `Oc1cc(Cl)ccc1Oc1ccc(Cl)cc1Cl`, the Potency is reported as 11.2 µM (active).
For `Clc1ccc(COC(Cn2ccnc2)c2ccc(Cl)cc2Cl)cc1` (stereo not given), the Potency was 3.55 µM (active).
With `O=[N+]([O-])c1cc([As](=O)(O)O)ccc1O` the Potency was 3.98 µM (active).

Same assay, conditions: P. falciparum in erythrocytes, SYBR Green DNA, 72 h; parasite line B
For `CCOC(=O)C1(c2ccccc2)CCN(CCC(C#N)(c2ccccc2)c2ccccc2)CC1`, the Potency was 3.16 µM (active).
In the case of `Oc1cc(Cl)ccc1Oc1ccc(Cl)cc1Cl`, the Potency is reported as 5.01 µM (active).
In the case of `Clc1ccc(COC(Cn2ccnc2)c2ccc(Cl)cc2Cl)cc1` (stereo not given), the Potency is reported as 2.51 µM (active).
In the case of `O=[N+]([O-])c1cc([As](=O)(O)O)ccc1O`, the Potency is reported as 3.16 µM (active).

System: 3D7
Assay: as above
Conditions: P. falciparum in erythrocytes, SYBR Green DNA, 72 h; series mostly up to 28.7 µM
Procedure, shortened: as §1
In the case of `CC1NCCOC1c1ccccc1` (stereo not given), the Potency is reported as “inactive”.
With `CCCC(C)(COC(N)=O)COC(=O)NC(C)C` (stereo not given) the Potency was “inactive”.
With `N#CC(C#N)=Cc1ccc(O)c(O)c1` the Potency was “inactive”.
In the case of `Nc1ccncc1`, the Potency is reported as “inactive”.
With `CC(=O)[C@H]1CC[C@H]2[C@@H]3CC[C@H]4C[C@H](O)CC[C@]4(C)[C@H]3C(=O)C[C@]12C` the Potency was “inactive”.
For `CCC(C(N)=O)N1CCCC1=O` (stereo not given), the Potency was “inactive”.
In the case of `CN(C)CCc1ccc(O)cc1`, the Potency is reported as “inactive”.
In the case of `NCC(CC(=O)O)c1ccc(Cl)cc1` (stereo not given), the Potency is reported as “inactive”.
In the case of `C=C1CC[C@@]2(O)[C@H]3Cc4ccc(O)c5c4[C@@]2(CCN3CC2CC2)[C@H]1O5`, the Potency is reported as “inactive”.
For `NP(N)(=O)NC(=O)c1ccc(F)cc1`, the Potency was “inactive”.
For `CC[N+]1(C)CCCC(OC(=O)C(O)(c2ccccc2)c2ccccc2)C1` (stereo not given), the Potency was “inactive”.
With `CC(=O)Nc1cc([As](=O)(O)O)ccc1O` the Potency was “inactive”.
For `CC(C)CC(N(C)C)C1(c2ccc(Cl)cc2)CCC1` (stereo not given), the Potency was “inactive”.
With `CC(CCc1ccccc1)NC(C)C(O)c1ccc(O)cc1` (stereo not given) the Potency was “inactive”.
For `CCC(COC(=O)c1cc(OC)c(OC)c(OC)c1)(c1ccccc1)N(C)C` (stereo not given), the Potency was “inactive”.
For `NN=C(N)N`, the Potency was “inactive”.
For `CC(=O)[C@H]1CC[C@H]2[C@@H]3CC[C@H]4C[C@](C)(O)CC[C@]4(C)[C@H]3CC[C@]12C`, the Potency was “inactive”.
With `CCOC(=O)C1(c2ccccc2)CCN(CCC(C#N)(c2ccccc2)c2ccccc2)CC1` the Potency was 2.51 µM (active).
In the case of `Oc1cc(Cl)ccc1Oc1ccc(Cl)cc1Cl`, the Potency is reported as 11.2 µM (active).
For `C=C(C)[C@H]1Cc2c(ccc3c2O[C@@H]2COc4cc(OC)c(OC)cc4[C@@H]2C3=O)O1`, the Potency was “inactive”.
With `Clc1ccc(COC(Cn2ccnc2)c2ccc(Cl)cc2Cl)cc1` (stereo not given) the Potency was 3.16 µM (active).
For `O=[N+]([O-])c1cc([As](=O)(O)O)ccc1O`, the Potency was 3.98 µM (active).
For `CC[N+](CC)(CC)CC`, the Potency was “inactive”.
In the case of `CC1OC(C)OC(C)O1` (stereo not given), the Potency is reported as “inactive”.
In the case of `Oc1cccc2cccnc12`, the Potency is reported as “inactive”.
For `Cc1ccc(-c2nc3ccc(C)cn3c2CC(=O)N(C)C)cc1`, the Potency was “inactive”.
For `CCOP(=S)(OCC)Oc1cc(C)nc(C(C)C)n1`, the Potency was “inactive”.
For `O=C(O)c1ccc2[nH]cc(CCCCN3CC=C(c4ccccc4)CC3)c2c1`, the Potency was “inactive”.
For `NCC(O)c1ccc(O)cc1` (stereo not given), the Potency was “inactive”.
In the case of `CN1C(=S)CN=C(c2ccccc2)c2cc(Cl)ccc21`, the Potency is reported as “inactive”.
